Compound activity: PubChem, National Center for Advancing Translational Sciences (NCATS)
Only some compounds are listed: those with a hit (about 21% of all), similar ones and a draw of the others.
SARS PLP yeast: blocks SARS-CoV papain-like protease in a yeast assay; Potency, µM (top dose mostly 32.9 µM), for the others: at the top dose activity, positive = growth rescue, most hits filed as activators; S. cerevisiae expressing SARS-CoV PLpro, growth rescue; 0.19% of 330,000 active; also: potency is read from the fitted curve at half-maximal effect; 0% is about no effect; nearly all actives have a fitted effect of over 55% in size
Pf growth 96h: inhibits malaria parasite growth, 96 h | Potency, µM (doses to about 28.7 µM), without a hit: at the highest dose activity change, negative = inhibition, hits mostly inhibitors | P. falciparum luciferase reporter growth, 96 h | 6.9% of 320,000 active | AID 504834; active = well fitted inhibition curve with a large enough effect; inconclusive = small, poorly fitted or top-dose-only effect, or another doubt; inactive = no such curve, though single readings can be large or run the other way; also: potency is read from the fitted curve at half-maximal effect; % is scaled to controls: 0 for no effect and ±100 for the full control effect
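P. falciparum expressing integrated firefly luciferase grown in erythrocytes (2% hematocrit, 0.05% parasitemia final) with compounds for 96 hours at 37 C, 5% CO2. Growth inhibition read as loss of luminescence after adding luciferase detection reagent.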
Shiga inhibitor: Shiga toxin inhibition; Vero cells, Shiga toxin protein synthesis inhibition reporter; inhibition, % at 38.7 µM; 9.2% of 290,000 active; AID 2315; in the data active = inhibition mostly above about 28%, no sharp cut-off; inactive = mostly below about 43%; also: 0% is about no effect
Pf growth 48h: P. falciparum growth inhibition at 48 hours (one generation) | P. falciparum luciferase growth in erythrocytes, 48 h | Potency, µM (doses to about 28.7 µM), without a hit: top-dose activity change, negative = inhibition, hits mostly inhibitors | 5.9% of 310,000 active | AID 504832; active = well fitted inhibition curve with a large enough effect; inconclusive = small, poorly fitted or top-dose-only effect, or another doubt; inactive = no such curve, though single readings can be large or run the other way; also: potency is read from the fitted curve at half-maximal effect; % is scaled to controls: 0 for no effect and ±100 for the full control effect
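Erythrocytes infected with P. falciparum carrying an integrated firefly luciferase reporter (2% hematocrit, 0.1% parasitemia final) were exposed to compounds in RPMI 1640 with 0.5% Albumax at 37 C, 5% CO2. Growth inhibition was scored as reduced luminescence.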
NS1 function inh: influenza NS1 inhibition. Potency, µM (highest dose often 46.1 µM), inactives show at the highest dose activity, positive = more growth. AID 2326. 0.4% of 270,000 active; also: potency is read from the fitted curve at half-maximal effect; actives are rising curves; nearly all actives have a fitted effect of over 50% in size
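Read-out: OD600 growth recovery of NS1-expressing budding yeast. Cells grown overnight at 30C in -URA glucose medium, washed, resuspended and diluted 1:100 in 2% galactose assay medium, pH 6.0. Same strain lacking NS1 served as positive control.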
Cycloheximide cs: counter-screen for Shiga toxin inhibitors: cycloheximide protein synthesis inhibition; AID 2314; max response, %; cell reporter, cycloheximide protein synthesis inhibition counterscreen; 12% of 300,000 active; in the data active = max response mostly above about 13%, no sharp cut-off; inactive = mostly below about 14%; also: read at 38.3 µM for the half of the compounds with a filed dose; 0% is about no effect
An asterisk follows results filed as active; ? = inconclusive; . = not tested or not shown. Unless noted, calls follow the shape of the full dose curve.

SMILES	SARS PLP yeast	Pf growth 96h	Shiga inhibitor	Pf growth 48h	NS1 function inh	Cycloheximide cs
O=C1C=C(/C=C/C2C=CC=CC2)C[C@@H](c2ccc(Cl)cc2)C1 (stereo not given in full)	-1%	?	.	?	.	.
COc1cc(-c2cc(C(=O)Nc3cccc(C(C)=O)c3)c3ccccc3n2)cc(OC)c1OC	3%	-21%	6	?	-1%	18*
COc1ccc(CC(=O)OCC(=O)Nc2ccc(F)cc2)cc1	0%	21%	.	20%	.	.
CCC1CCCCN1CCCNC(=O)Cn1cnc2sc(C)c(S(=O)(=O)N3CC(C)CC(C)C3)c2c1=O (stereo not given)	0%	2%	-3	?	6%	-4
Cc1cccc(NC(=O)CSCC(=O)Nc2ccc(S(=O)(=O)N3CCCC3)cc2)c1	-1%	-17%	.	-19%	.	.
Cc1c(C(=O)Nc2cnccn2)oc2ccccc12	4%	?	61*	?	-16%	28*
Cc1ccc(F)cc1NC(=O)CCc1c(C)nn(-c2ccc(N3CCCCC3)nn2)c1C	-1%	2%	24	?	-15%	31*
Cn1cccc1C1CCCN1CC(=O)Nc1c(Cl)cc(Cl)cc1Cl (stereo not given)	-6%	.	.	.	.	.
N/C(=N\OC(=O)/C=C/c1ccccc1)c1ccccn1	-2%	23%	30	-50%	-10%	20*
O=C(c1ccc(Br)cc1)N1CCCc2ccccc21	-5%	-22%	20	6%	-54%	-3
CCc1ccc2c(c1)C(c1ccc([N+](=O)[O-])cc1)=NNC(c1ccc(Br)cc1)=N2	-7%	-24%	19	9.3µM*	8%	1
COc1ccc(N2CCC(CNC(=S)Nc3cccc(OC)c3)C2)cc1 (stereo not given)	6%	-3%	-3	?	25%	-2
CC1CCC(=NNC(=O)Cc2ccccc2)CC1 (stereo not given)	-4%	?	9	?	8%	14*
CC(=O)Nc1nc2cc([N+](=O)[O-])ccc2s1	0%	3%	.	32%	.	.
COc1ccc(-n2c(C)cc(C(=O)CN3CCC(C)CC3)c2C)cc1	3%	-27%	63	-4%	.	37*
COc1ccc(-c2[nH]ncc2CN2CCN(Cc3cccs3)CC2)c(F)c1	0%	1%	13	2%	-2%	2
c1ccc(Cn2ncc3c2ncn2nc(-c4ccncc4)nc32)cc1	.	.	.	.	2%	.
CC(=O)NC(CC(=O)O)C(=O)O (stereo not given)	.	15%	.	0%	.	.
O=c1c2ccccc2c(C=NCCCN2CCOCC2)c(O)n1Cc1ccccc1	3%	-12%	-19	10µM*	-12%	-3
COc1ccc(OCCOC(=O)c2[nH]c(C)c(C(C)=O)c2C)cc1	-1%	13%	30	-21%	.	27*
